Measured values: publication PMC4336329 (PLoS ONE, 2015)
Among all 310,000 compounds or so, about 14,000 (4.5%) showed an effect of 50% or more. Effects have a minus sign here. The full list was thinned out, with strong results kept by preference.

biological target: human ether-à-go-go-related gene (hERG) potassium channel (human, UniProt Q12809); assay: primary screen, population patch clamp on CHO cells stably expressing hERG; higher = less effect of the substance
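Further: peak tail current of the secondary pulse compared with the same well before compound.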

Chain of human ether-à-go-go-related gene (hERG) potassium channel (Q12809 whole entry, looked up): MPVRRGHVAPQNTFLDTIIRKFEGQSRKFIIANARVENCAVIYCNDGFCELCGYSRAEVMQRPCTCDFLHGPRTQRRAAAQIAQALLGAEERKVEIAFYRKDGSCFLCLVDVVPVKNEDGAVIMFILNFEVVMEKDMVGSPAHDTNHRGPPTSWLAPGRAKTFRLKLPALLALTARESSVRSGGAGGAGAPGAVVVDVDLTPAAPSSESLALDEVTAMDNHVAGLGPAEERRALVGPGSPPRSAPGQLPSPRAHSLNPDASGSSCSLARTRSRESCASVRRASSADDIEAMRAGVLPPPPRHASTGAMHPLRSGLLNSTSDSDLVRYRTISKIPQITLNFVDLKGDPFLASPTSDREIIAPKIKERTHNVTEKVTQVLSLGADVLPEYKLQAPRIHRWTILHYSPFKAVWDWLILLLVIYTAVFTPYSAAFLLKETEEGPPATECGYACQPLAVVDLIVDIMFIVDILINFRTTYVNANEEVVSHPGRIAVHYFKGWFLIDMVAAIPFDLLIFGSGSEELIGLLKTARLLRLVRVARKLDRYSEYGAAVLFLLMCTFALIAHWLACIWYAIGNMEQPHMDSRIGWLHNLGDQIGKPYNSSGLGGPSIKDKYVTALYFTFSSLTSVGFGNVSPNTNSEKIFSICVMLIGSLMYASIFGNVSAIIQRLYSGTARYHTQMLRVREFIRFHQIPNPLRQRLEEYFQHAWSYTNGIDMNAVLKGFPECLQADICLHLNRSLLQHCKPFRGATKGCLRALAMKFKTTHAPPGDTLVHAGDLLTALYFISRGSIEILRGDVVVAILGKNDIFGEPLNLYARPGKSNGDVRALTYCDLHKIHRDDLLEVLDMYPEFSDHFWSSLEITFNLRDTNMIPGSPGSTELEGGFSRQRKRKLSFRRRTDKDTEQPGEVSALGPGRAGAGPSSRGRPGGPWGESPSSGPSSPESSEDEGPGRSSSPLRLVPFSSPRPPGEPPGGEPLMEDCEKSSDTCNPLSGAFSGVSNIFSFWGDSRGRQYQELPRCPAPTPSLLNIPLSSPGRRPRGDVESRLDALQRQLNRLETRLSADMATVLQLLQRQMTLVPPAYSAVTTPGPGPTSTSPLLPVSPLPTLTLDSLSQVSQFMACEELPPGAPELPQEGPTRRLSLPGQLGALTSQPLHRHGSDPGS

Structure (SMILES) | hERG current change (%, negative = inhibition) at 10uM [%]
COc1ccc(S(=O)(=O)Cc2ccc(C(=O)NCC(OC)OC)o2)cc1 | 17.4
COc1ccc(CN(C(=O)c2nsc(Cl)c2Cl)C(C(=O)NC2CCCC2)c2ccc(C)cc2)cc1 (stereo not drawn) | -12.4
CN1CCN(c2oc(Cc3cccc4ccccc34)nc2C#N)CC1 | -9.75
N#Cc1ccc(C23CC4(C2)[C@H](CN(Cc2ccc(C(F)(F)F)cc2)[C@@H]4c2ccccc2)C3c2ccccc2)cc1 (stereo partly drawn) | 13.5
Cc1cc(-c2nn(-c3ccccc3F)cc2CNCCc2cnc[nH]2)c(C)s1 | -53.6
O=c1[nH]c(=O)n(C2OC(CO)C(O)C2O)cc1Br (stereo not drawn) | 26.2
Cc1ccc(-n2ncc3c(=O)[nH]c(SCC(=O)N4CCN(c5ccccc5)CC4)nc32)cc1 | 3.28
O=C(CCCNC(=O)/C(=C\c1ccccc1F)NC(=O)c1ccccc1)OCc1ccccc1 | -9.13
Br.N=C1c2ccccc2CN1c1ccc(N2CCOCC2)c(S(=O)(=O)Nc2ccc(Cl)cc2)c1 | -81
O=C(NC1CCCc2c1cnn2-c1ccc(F)cc1F)c1ccccn1 (stereo not drawn) | 1.82
COc1ccc2ncn(-c3ccccc3)c2c1 | -7.39
CCCc1nn(C)c2c(=O)[nH]c(-c3cc(S(=O)(=O)Nc4ccc(NC(C)=O)cc4)ccc3OCC)nc12 | -21.2
Cc1cc(S(=O)(=O)N2CCOCC2)ccc1NC(=O)c1ccc(F)cc1 | 1.32
Cc1ccc(C)c(S(=O)(=O)N2CCC3(CC2)OCCN3S(=O)(=O)c2cccs2)c1 | 5.64
CCOc1ccc(N/C=C/C(=O)c2ccc(OC)cc2)c([N+](=O)[O-])c1 | 24.5
Cn1c(NC(=O)C[n+]2cc(-c3ccc(Cl)cc3)n3c2CCC3)cc(=O)n(C)c1=O.[Cl-] | 11.3
COc1ccc(CC(C#N)(CO)c2nc3ccccc3[nH]2)cc1 (stereo not drawn) | -7.12
Cc1cccc(NC(=O)CCC(=O)c2cccs2)n1 | 12
Brc1nc(-c2ccccc2)nc(-c2ccccc2)c1Br | -5.38
O=C(CSc1ncn[nH]1)Nc1cccc(S(=O)(=O)N2CCCCCC2)c1 | -77.1
COc1ccc(-c2nnc(CSc3nc4ccccc4c(=O)n3CC3CCCO3)o2)cc1OC (stereo not drawn) | -49
Cc1cc(OCC(=O)N2CCC(C(N)=O)CC2)c2c(C)cc(=O)oc2c1 | 15.6
CCc1noc(C)c1C(=O)NNC(=O)c1nn(C)c(=O)c2ccccc12 | -50.2

Structure (SMILES) | hERG current change (%, negative = inhibition) at 10uM [%]
O=C(CNC(=O)c1[nH]cnc1C(=O)N[C@@H](Cc1ccccc1)C(=O)OCc1ccccc1)OCc1ccccc1 | 7.48
Cc1cc(C)n2nc(NCc3cccc(Br)c3)nc2n1 | -70
O=S(=O)(Nc1ccc(O)cc1)c1cccc2cccnc12 | 10.2
COc1ccc(-n2ccc(=O)c3c2CCCC3=O)cc1 | 13.5
Cc1nc(Nc2ccc(C(=O)O)cc2)sc1-c1ccccc1 | -76.5
CN(C)c1ccc(C=Nc2cnn(C)c2C(N)=O)cc1 | 0.759
CCOc1ccc(OCC)c(NC(=O)C2CCCN2S(=O)(=O)c2cccc3cccnc23)c1 (stereo not drawn) | -4.43
CN1C(=O)CC(N2CCN(c3ccccn3)CC2)C1=O (stereo not drawn) | 1.46
COCCN(CCOC)c1ncc(Cl)c(C(=O)c2c(C)cc3ccccn23)n1 | -4.6
Br.CCCCN1C2=NCCCN2c2cc(C)c(C)cc21 | -65.4
CCOC(=O)c1ccc(NC(=O)CCSCCc2ccccn2)cc1 | 0.702
CCOC(=O)C1CCC(CNCc2ccccc2C)CC1.Cl (stereo not drawn) | -24.4
CCOC(=O)CSc1nc(=O)n2ccccc2n1 | 13.2
CCOc1cc(C(=S)N2CCOCC2)ccc1OC(=O)c1cccc(C)c1 | -42
CN(C)CCNc1nc2sc3c(c2c(=O)n1-c1ccc(F)cc1)CCCCC3 | -33.3
Cc1cc(N2CCN(C(=O)/C=C/C(=O)O)CC2)c2ccccc2n1 | 32.4
CCOc1ccc(C(=O)Nc2cccc(-n3cnnn3)c2)cc1OCC | -40.4
Cc1cc(Cl)c(OCCOCCN2CCC(C)CC2)c(Br)c1.O=C(O)C(=O)O | -57.6
C/C(=N\Nc1nnc2c3ccccc3n(C)c2n1)c1ccc(C)o1 | -52.4
CC(C)CC[n+]1ccccc1/C=C/c1ccc(N(C)C)cc1.[I-] | -71.3
CC(C)Cc1nnc(NC(=O)CCC(=O)NC2CC2)s1 | 21.9
CCOC(=O)N1CCC(n2c(SCC(=O)N3CCC(C)CC3)nc3ccccc3c2=O)CC1 | -47.9
